Among the data in PubChem BioAssay AID686949 (The Scripps Research Institute Molecular Screening Center, 2013) are activation values, retold here.

Each structure is given as a SMILES string. The whole screen tested about 3,200 compounds, of which about 2,200 (69%) were called active.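 How the source made its calls: active means activation, as change over the incubation, above the mean of all tested compounds plus 3 SD (cut at about 13% in these data); inactive means the rest.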 So high a share suggests a set chosen from earlier hits. These entries were drawn from the full list.

This test deals with Kallikrein-7 (Homo sapiens) (UniProt P49862). Kind of test: activation of human kallikrein-7 proenzyme – biochemical, fluorescence intensity, triplicate, confirmation (AID 686949). The conditions noted are these: purified proKLK7, EDANS-DABCYL substrate fluorescence; at 7 µM; active compounds read high.
Chain of Kallikrein-7 (Homo sapiens) (P49862 whole entry, looked up): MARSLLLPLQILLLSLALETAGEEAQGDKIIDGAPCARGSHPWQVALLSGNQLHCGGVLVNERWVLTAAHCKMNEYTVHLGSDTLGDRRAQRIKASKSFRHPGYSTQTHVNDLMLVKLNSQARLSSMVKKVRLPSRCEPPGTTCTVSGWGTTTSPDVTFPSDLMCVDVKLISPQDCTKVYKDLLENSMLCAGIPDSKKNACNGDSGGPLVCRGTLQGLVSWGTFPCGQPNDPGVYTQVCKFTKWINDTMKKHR
Consider `CCOc1ccc(-c2cc(C)[n+](CCN(CC)CC)c(-c3ccc(OCC)cc3)c2)cc1`, for which the activation was 19.2% (active).
Consider `Cc1nc2ccc(N3CCN(C)CC3)cc2nc1C`, for which the activation is 16.1% (active).
Take `COc1cccc(-c2nc3ccc(N4CCN(C)CC4)cc3[nH]2)c1`: the activation was 64% (active).
Next, `CCOC(=O)c1c(N)n(CCN2CCOCC2)c2nc3ccccc3nc12`: 27.8% (active).
